D2 antagonist: antagonists of human D2 dopamine receptor | 340,000 tested, 2% active | HEK293 TREx D2 cells, calcium flux, dopamine EC80 | P14416 | inhibition, % at 10 µM; in the data active means inhibition above about 30%; inactive means below that, where a call was filed; further: 0% is about no effect
Target sequence (P14416 whole entry, looked up): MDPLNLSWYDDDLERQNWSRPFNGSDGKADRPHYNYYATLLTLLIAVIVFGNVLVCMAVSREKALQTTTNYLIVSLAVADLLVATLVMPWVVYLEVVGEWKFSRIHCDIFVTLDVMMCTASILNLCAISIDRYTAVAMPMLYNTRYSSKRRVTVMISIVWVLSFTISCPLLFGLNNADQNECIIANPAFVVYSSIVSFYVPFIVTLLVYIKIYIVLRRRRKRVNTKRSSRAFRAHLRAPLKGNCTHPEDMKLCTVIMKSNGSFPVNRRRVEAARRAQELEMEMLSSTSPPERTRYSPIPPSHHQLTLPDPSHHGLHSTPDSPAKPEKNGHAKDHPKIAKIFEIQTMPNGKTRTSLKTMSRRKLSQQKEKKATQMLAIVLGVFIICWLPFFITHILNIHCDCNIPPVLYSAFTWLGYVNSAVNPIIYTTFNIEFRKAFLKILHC
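Read-out: kinetic calcium fluorescence (1 cycle/s) in inducible HEK293 T-REx D2 cells after an EC80 dopamine addition that followed 180 s compound preincubation. Loss of the dopamine response indicates antagonism.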
D2 ag-1: agonists of human D2 dopamine receptor; HEK293 T-REx D2 cells, calcium flux agonist mode; P14416; 340,000 tested, 0.53% active; activation, % at 2 µM;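 active means activation over 3 SD above normal in the single-dose calcium agonist read, cut at about 30% in these data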; further: 0% is about no effect
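Agonism scored from kinetic calcium signal (1 read/sec, 180 s) following compound pin transfer, after a 10 s baseline. Cells: HEK293 Trex line expressing inducible D2 receptor coupled to calcium, dye-loaded after overnight culture at 30 C.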
D2 PAM-1: positively modulates the human D2 dopamine receptor allosterically. P14416. HEK293 T-REx D2, calcium flux, EC20 dopamine potentiation. potentiation, % at 10 µM. 340,000 tested, 0.34% active. AID 485347;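 active means potentiation over 3 SD above the plate norm, cut at about 30% in these data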; further: 0% is about no effect
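Primary screen. Calcium kinetics in induced HEK293 T-REx D2 cells: compound pre-addition 180 s, EC20 dopamine, 180 s more.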
D2 ag-2: human D2 receptor agonism in beta-arrestin assay. DiscoveRx PathHunter D2 beta-arrestin, luminescence, 90 min; 100% = 57 uM dopamine signal. activation, % (concentration not given with the values). 360,000 tested, 0.084% active; in the data active means activation above about 40%; inconclusive means between about 15% and that limit
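DiscoveRx PathHunter D2 beta-arrestin cells (2,100/well) attached overnight, then compound-stimulated 90 min at 37 C in HBSS/10 mM HEPES/0.1% Tween-20 buffer; beta-galactosidase complementation read by luminescence after 1 h at ambient temperature. Dopamine 57 uM final (EC100) as control.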
D2 PAM-2: human D2 receptor positive allosteric modulation; 360,000 tested, 0.23% active; DiscoveRx D2 beta-arrestin cells, luminescence, 90 min; 100% = 57 uM dopamine signal; AID 624464; P14416; potentiation, % (test concentration not listed); in the data active means potentiation above about 50%; inconclusive means mostly about 30% to 49%
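PathHunter beta-arrestin assay in DiscoveRx D2 cells. Compounds were added with an EC20 of dopamine (50 nM final) for 90 min at 37 deg C. Luminescence was read 1 h after detection reagent, with 57 uM dopamine as the EC100 control.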
* marks the source's active call; other numbers are inactive results; ? = inconclusive; . = not tested or not shown. The list is not random: actives were taken first. Their share in the collection is about 2.4%.

SMILES	D2 antagonist	D2 ag-1	D2 PAM-1	D2 ag-2	D2 PAM-2
Clc1ncccc1-c1nc2ccccc2s1	5	-1	66*	0	-5
CC(C)(C)c1ccc2c(c1)OC(C(=O)N/N=C\c1ccccn1)CO2 (configuration not stated)	13	1	21	1	0
COc1ccc(CC2(CO)CCN(C(C)COc3ccccc3)CC2)cc1 (configuration not stated)	.	.	.	49*	25
CCC(=O)N1CCc2cc(S(=O)(=O)NCCC(=O)N3CCc4ccccc4C3)ccc21	-11	-2	10	0	3
O=C(N[C@H]1/C=C\[C@@H](O)CCCC1)OCc1ccccc1	.	.	.	1	.
COC(=O)N/N=C\c1c(C)[nH]n(-c2ccccc2)c1=O	13	-1	4	-4	-14
Cc1ccc2nc(NC(=O)C3CCN(S(=O)(=O)c4cc([N+](=O)[O-])ccc4Cl)CC3)sc2c1	-4	2	13	?	59*
COc1ccc(C(=O)NCc2ccco2)cc1S(=O)(=O)N1CCOCC1	10	0	-7	-2	-3
COc1cccc(-c2noc(C3CCCN(C(=O)c4ccc(F)cc4F)C3)n2)c1 (configuration not stated)	33*	-1	19	-4	0
Cc1ccc(C)c(OCCCNCc2ccccc2)c1	4	2	-12	-3	-64
Cn1c(CN2CCCC2)nc2cc(NC(=O)COc3ccccc3)ccc21	47*	0	-23	0	-40
COc1cccc(N2C(=O)CC(N3CCN(S(=O)(=O)c4ccccc4[N+](=O)[O-])CC3)C2=O)c1 (configuration not stated)	.	.	.	?	0
Cn1c(C(=O)N2CCC(C(=O)N3CCN(Cc4ccc5c(c4)OCO5)CC3)CC2)cc2sccc21	-13	5	10	-2	-4
C=CCN=C1S/C(=C\c2ccc(Cl)cc2)C(=O)N1CC=C	80*	1	-4	1	-3
CC1(C(=O)Nc2cccc3ccccc23)CCN1C(=O)C1(c2ccccc2)CCCC1 (configuration not stated)	.	.	.	-6	-8
CCc1nn(C(CC)C(=O)NCCCc2ccccc2)c(=O)c2cc3occc3n12 (configuration not stated)	1	0	-4	0	-15
O=c1cnnc(NCc2ccccc2)[nH]1	22	0	36*	-2	-15
CC1=C(c2ccc(C)c(C)c2)S(=O)(=O)N=C1N1CCC(C(=O)NCCc2ccc(Cl)cc2)CC1	.	-1	10	.	.
O=C(N/N=C/c1ccc(Br)s1)c1c[nH]c2ccccc12	34*	1	-24	-5	-29
COc1ccc(-n2cc(-c3ccccc3)c3c(N4CCOCC4)ncnc32)cc1	-6	0	5	?	62*
O=C(OCCCOC(=O)c1ccc([N+](=O)[O-])o1)c1ccc([N+](=O)[O-])o1	-1	4	0	11	53*
CCC(C)S(=O)(=O)c1oc(-c2cccs2)nc1S(=O)(=O)c1ccccc1 (configuration not stated)	.	10	13	.	.
Cc1ccc(NC(=O)Cn2cnc3c(nnn3Cc3ccc(F)cc3)c2=O)cc1	-27	0	-2	-6	-3
COc1cc2[nH]c(C(=O)NCC3CCCO3)cc2c(OC)c1OC (configuration not stated)	55*	0	-24	-1	-24
O=C(c1ccccc1)N1N=C(C(F)(F)F)CC1(O)c1ccccc1 (configuration not stated)	-2	-2	4	1	-12
SMILES	D2 antagonist	D2 ag-1	D2 PAM-1	D2 ag-2	D2 PAM-2
Clc1cccc(OCCN2CCCC2)c1	26	0	-14	2	-8
Cc1ccccc1C(=O)Nc1nnc([C@@H]2C[C@H](O)[C@@H](CO)O2)s1	.	.	.	-7	-6
C=CCSc1nc2sc(C)c(C)c2c(=O)n1CC=C	12	0	1	-4	-23
Cc1ccc(SCC(=O)OCC(=O)NCc2cccs2)cc1C	-3	0	7	-6	-4
O=C(O)c1ccccc1NC(=O)c1cc2ccccc2oc1=O	14	2	0	-1	51*
COc1cc(Cl)c(CC(=O)c2c[nH]c3ccccc23)cc1OC	33*	1	-3	4	-4
CCCCCN1CC(O)=C(c2nc3ccccc3[nH]2)C1=N	39*	2	-2	-8	-6
N#Cc1cccc(Oc2ccc(S(=O)(=O)N3CCCC3)cn2)c1	35*	-1	-11	-2	1
CC(=O)N1CCN(C(=O)c2cc(S(=O)(=O)N3CCN(c4ccccc4)CC3)ccc2Cl)CC1	5	0	49*	-4	?
CCc1cccc(CC)c1NC(=O)c1ccccc1	21	-1	5	-4	-3
CCOC(=O)C1CCCN(C(=O)c2cccc(OC(F)(F)F)c2)CC1 (configuration not stated)	.	.	.	-5	-6
C#CCC(NC(=O)c1ccc(C#N)cc1)C(=O)NCCC (configuration not stated)	0	0	-5	-1	-3
CCn1nnc2cc(C(=O)Nc3cccc(Cl)c3C)ccc21	.	0	0	.	.
CC1(C)Cc2c(ccc3ccccc23)/C(=C/C(=O)N2CCCCC2)N1	33*	0	19	-4	-6
COCCSc1ccccc1C(=O)NCC1CCCO1 (configuration not stated)	34*	0	2	-1	-9
Nc1cc(Cl)ccc1Nc1ccncc1	-3	6	13	11	-21
CC1CN(CCCCN2C(=O)c3ccccc3C2=O)CC(C)O1 (configuration not stated)	40*	2	3	-1	-11
C=CCn1c(Oc2cc(C)ccc2C)nc2c1c(=O)n(C)c(=O)n2C	30*	-1	15	0	16
C=CCNC(=O)c1oc2ccc(S(=O)(=O)N3CCC4(CC3)OCCO4)cc2c1C	-1	0	33*	0	-5
O=C1C2CCCCN2C(=O)N1CCCCN1CCN(c2ccccc2Oc2ccccc2)CC1 (configuration not stated)	84*	0	-15	-7	-5
O=C(c1ccco1)n1nc(-c2ccccc2)nc1NCc1ccccc1Cl	.	0	-2	.	.
COc1ccc(C2=Nc3ccc(C)cc3C(c3ccccc3)N2CC(=O)NN)cc1 (configuration not stated)	108*	2	-25	1	-10
CCN(CC(=O)Nc1c(F)cccc1F)C(=O)/C=C/c1cn(Cc2ccccc2)nc1-c1cccnc1	32*	0	7	1	1
O=C(CN1CCN(Cc2ccccc2)CC1)NCc1ccc(Cl)cc1	-1	0	2	4	-8
O=C(c1cccc(Br)c1)N1CCN(C(=O)c2cccc(Br)c2)CC1	5	0	35*	0	-6
Cc1ccc(OCC(=O)OC2=C(C(=O)c3ccccc3)N(C)S(=O)(=O)c3ccccc32)cc1	.	-1	9	.	.
CCOc1cc(C2CC(=O)Nc3c2c(=O)nc(SCc2cccc(Cl)c2)n3C)ccc1O (configuration not stated)	.	-2	8	.	.
